Unmarked numbers belong to inactive results. Records with an inconclusive call do not appear. The source made the active and inactive calls. Unless noted, calls follow the shape of the dose curve; as a rule, active = well fitted curve in either direction with a large enough effect (not every such curve was filed as active); inconclusive = small, poorly fitted or top-dose-only effect, or another doubt; inactive = flat fitted curve, though single readings scatter.
Key:
[1] = target: Lysosomal acid glucosylceramidase (Homo sapiens) (UniProt P04062); assay: Glucocerebrosidase-p2 (AID 348; in the data active = potency below about 10 µM; also: potency is read from the fitted curve at half-maximal effect); details: purified GBA, blue fluorogenic substrate, 40 min
Sequence of Lysosomal acid glucosylceramidase (Homo sapiens) (P04062 whole entry, looked up): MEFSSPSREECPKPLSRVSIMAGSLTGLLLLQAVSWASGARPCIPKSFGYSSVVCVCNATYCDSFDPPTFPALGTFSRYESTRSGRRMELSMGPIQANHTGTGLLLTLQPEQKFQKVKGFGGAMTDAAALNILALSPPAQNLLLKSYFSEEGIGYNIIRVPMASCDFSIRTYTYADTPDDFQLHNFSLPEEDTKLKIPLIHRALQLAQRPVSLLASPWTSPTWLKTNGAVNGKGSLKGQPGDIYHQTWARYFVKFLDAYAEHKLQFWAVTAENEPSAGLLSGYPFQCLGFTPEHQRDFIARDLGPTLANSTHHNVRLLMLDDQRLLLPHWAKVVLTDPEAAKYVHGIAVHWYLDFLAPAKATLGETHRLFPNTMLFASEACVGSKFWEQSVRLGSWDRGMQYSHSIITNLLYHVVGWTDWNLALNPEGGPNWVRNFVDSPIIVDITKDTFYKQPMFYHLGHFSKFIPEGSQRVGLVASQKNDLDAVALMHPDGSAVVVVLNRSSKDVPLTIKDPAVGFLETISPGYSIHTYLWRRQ
Summary of the method: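 Compounds titrated from 0.6 nM upwards against 0.2 nM enzyme in pH 5.9 citric acid/KH2PO4, taurocholate, tween-20; blue fluorogenic substrate 80 uM, 40 min room temperature, stopped and read Ex 365/Em 440 for AC50.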

[2] = AP1 Signaling Pathway (AID 357); details: ME-180 AP-1-bla reporter, EGF-induced, beta-lactamase ratio, 5 h; at 7.69 µM (top of the series) unless noted;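 also: ME-180 reporter cells stimulated with EGF at its EC50 level; % is scaled to controls: 0 for no effect and ±100 for the full control effect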
Summary of the method: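 Read-out was the 460nm/530nm emission ratio (excitation 405nm) after CCF4 loading for 2.5 hours at room temperature. Cells carried an AP-1-driven beta-lactamase reporter, were stimulated with EC50 EGF plus compound for 5 hours, and AC50 values came from titrations.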

[3] = target: Cytochrome P450 1A2 (Homo sapiens) (UniProt P05177); assay: p450-cyp1a2 (AID 410; calls by dose curve; also: potency is read from the fitted curve at half-maximal effect;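 as to activity change, negative = inhibition: -100% = full effect of reference inhibitor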); details: recombinant CYP1A2, luciferin-ME demethylation, luminescence; series mostly up to 11.4 µM
Sequence of Cytochrome P450 1A2 (Homo sapiens) (P05177 whole entry, looked up): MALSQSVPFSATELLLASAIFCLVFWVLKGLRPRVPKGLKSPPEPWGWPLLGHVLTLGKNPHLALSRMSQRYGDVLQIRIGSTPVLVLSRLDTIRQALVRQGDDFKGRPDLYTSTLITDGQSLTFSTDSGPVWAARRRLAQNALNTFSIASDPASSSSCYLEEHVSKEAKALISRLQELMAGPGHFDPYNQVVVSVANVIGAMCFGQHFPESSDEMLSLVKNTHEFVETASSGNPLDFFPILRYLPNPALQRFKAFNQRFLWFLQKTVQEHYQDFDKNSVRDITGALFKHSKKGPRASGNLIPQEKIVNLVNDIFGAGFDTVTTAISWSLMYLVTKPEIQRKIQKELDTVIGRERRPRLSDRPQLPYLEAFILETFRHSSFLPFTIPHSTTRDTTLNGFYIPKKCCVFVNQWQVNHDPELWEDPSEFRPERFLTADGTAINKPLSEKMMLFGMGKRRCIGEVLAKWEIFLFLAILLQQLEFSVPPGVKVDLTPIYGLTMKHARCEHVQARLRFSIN
Summary of the method: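 Luminescent readout of luciferin formed from Luciferin-ME by human CYP1A2; data normalized against complete inhibition by 57 uM furafylline. Enzyme 20nM, substrate 100uM at Km, 100mM KPO4 buffer, 60 min reaction at room temperature.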

[4] = NFAT Signaling Pathway (AID 444); details: Jurkat NFAT-bla M1, carbachol, beta-lactamase ratio, 5 h; at 7.69 µM (top of the series) unless noted;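 also: carbachol stimulus at about its EC50 of 1 µM final; % is scaled to controls: 0 for no effect and ±100 for the full control effect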
Summary of the method: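 Read-out: CCF4 FRET ratio (460 nm/530 nm) after 1 h RT dye loading, used for %activity and AC50 from titration series. Cells: Jurkat NFAT-β-lactamase/M1 line, treated with compound plus 1 uM carbachol for 5 h, 37 °C.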

[5] = Stat Signaling Pathway (AID 446); details: ME-180 SIE beta-lactamase reporter, IL-6 stimulated, 5 h; at 7.69 µM (top of the series) unless noted;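 also: ME-180 cervical cancer cells given 40 pM IL-6 alongside compound; SIE-controlled beta-lactamase reporter measured as 460/530 nm FRET emission ratio; % is scaled to controls: 0 for no effect and ±100 for the full control effect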
Summary of the method: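 Reporter line: ME-180 cervical carcinoma, SIE-beta-lactamase. Treatment: compound with 40 pM IL-6, 5 hrs, 37 C, in low-serum OPTI-MEM with 10 mM HEPES pH 7.3. Detection: 460/530 nm fluorescence.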

[6] = target: Glucocorticoid receptor (Homo sapiens) (UniProt P04150); assay: GR-GFP Redistribution (AID 450;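 active = compounds whose dose series gives a full or clear partial fitted curve of increased nuclear translocation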; also: potency is read from the fitted curve at half-maximal effect); details: U2OS GR-GFP nuclear translocation, laser cytometry, 2 h
Sequence of Glucocorticoid receptor (Homo sapiens) (P04150 whole entry, looked up, the tested form may be a part): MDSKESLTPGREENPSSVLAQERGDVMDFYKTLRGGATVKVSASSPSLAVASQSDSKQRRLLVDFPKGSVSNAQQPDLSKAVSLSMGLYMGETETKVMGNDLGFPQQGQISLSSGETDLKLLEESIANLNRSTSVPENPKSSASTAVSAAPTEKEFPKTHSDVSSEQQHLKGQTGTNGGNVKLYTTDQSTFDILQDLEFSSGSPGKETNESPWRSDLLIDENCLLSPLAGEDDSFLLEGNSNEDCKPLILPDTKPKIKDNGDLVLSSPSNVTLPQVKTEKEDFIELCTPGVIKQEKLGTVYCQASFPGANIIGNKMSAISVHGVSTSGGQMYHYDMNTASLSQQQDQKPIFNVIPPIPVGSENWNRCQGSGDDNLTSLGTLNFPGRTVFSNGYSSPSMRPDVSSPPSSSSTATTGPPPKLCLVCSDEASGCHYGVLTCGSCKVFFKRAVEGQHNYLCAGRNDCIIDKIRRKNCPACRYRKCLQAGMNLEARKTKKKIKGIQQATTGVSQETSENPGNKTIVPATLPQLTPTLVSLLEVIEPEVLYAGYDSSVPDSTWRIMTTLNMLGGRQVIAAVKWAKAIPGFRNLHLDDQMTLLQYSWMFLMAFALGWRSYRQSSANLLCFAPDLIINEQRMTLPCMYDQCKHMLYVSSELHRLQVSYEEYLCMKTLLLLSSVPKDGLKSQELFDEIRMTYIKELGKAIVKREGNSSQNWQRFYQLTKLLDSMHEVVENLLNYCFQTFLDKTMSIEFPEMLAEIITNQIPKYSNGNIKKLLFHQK

[7] = target: Glucocorticoid receptor (Homo sapiens) (UniProt P04150); assay: GR-EFC Redistribution (AID 451; calls by dose curve; also: potency is read from the fitted curve at half-maximal effect); details: CHO-K1 GR-EFC translocation, beta-gal luminescence, 2 h
Summary of the method: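 Translocation of GR-ED fusion to nuclear EA restores b-gal, read by luminescence after 1 h room-temperature detection. Engineered CHO-K1 biosensor cells, 1,000/well, exposed 2 h at 37 C to titrations up to 46 uM final.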

[8] = target: Mitogen-activated protein kinase 10 (Mus musculus) (UniProt Q61831); assay: JNK3 AlphaScreen Assay (AID 530); details: JNK3 lysate, c-Jun phosphorylation; series mostly up to 11.4 µM;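 also: kinase came from lysate of stimulated human HepG2 cells; signal reports phosphorylation of biotinylated GST-cJun 1-79 at Ser73 with 10 µM ATP; % is scaled to controls: 0 for no effect and ±100 for the full control effect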
Summary of the method: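 Compound titrations were preincubated 15 minutes at room temperature with substrate, antibody and pre-activated JNK3-containing HepG2 lysate. Reactions were started with 10 uM ATP and stopped with EDTA-containing bead buffer for AlphaScreen detection.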

[9] = target: 3',5'-cyclic-AMP phosphodiesterase 4B (Homo sapiens) (UniProt Q07343); assay: qHTS Assay for Inhibitors of PDE-IV (AID 607; active = well fitted activation curve with a large enough effect in the main read-out, with a control signal flat, not every such curve was filed as active; also: % of control where 0% means no effect); details: HEK293 ACTOne CNG channel cells, membrane potential fluorescence; series mostly up to 22.9 µM
Sequence of 3',5'-cyclic-AMP phosphodiesterase 4B (Homo sapiens) (Q07343 whole entry, looked up): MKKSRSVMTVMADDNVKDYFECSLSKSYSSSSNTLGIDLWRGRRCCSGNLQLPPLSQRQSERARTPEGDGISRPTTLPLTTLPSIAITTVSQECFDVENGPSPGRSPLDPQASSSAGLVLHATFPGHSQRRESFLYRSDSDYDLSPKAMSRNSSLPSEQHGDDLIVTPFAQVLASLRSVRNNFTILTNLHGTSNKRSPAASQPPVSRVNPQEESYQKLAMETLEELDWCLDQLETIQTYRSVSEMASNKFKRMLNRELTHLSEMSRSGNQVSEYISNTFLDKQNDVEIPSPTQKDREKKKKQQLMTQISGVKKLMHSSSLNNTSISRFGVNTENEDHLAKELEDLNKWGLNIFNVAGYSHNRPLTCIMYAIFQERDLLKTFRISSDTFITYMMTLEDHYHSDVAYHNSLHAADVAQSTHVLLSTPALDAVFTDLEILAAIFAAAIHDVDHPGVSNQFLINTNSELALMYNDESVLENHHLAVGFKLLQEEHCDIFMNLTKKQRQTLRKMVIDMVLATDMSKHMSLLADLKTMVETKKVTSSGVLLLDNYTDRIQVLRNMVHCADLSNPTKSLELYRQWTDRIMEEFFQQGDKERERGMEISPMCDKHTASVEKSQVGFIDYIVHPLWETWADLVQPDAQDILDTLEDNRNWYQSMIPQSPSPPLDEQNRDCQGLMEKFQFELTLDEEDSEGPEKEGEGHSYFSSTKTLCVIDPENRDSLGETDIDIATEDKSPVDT
Summary of the method: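 Cell-based read-out of cAMP via a modified cyclic nucleotide-gated channel and membrane potential dye (535/590 nm) in HEK293 cells expressing PDE4 endogenously. Compounds tested up to 22.9 uM final; 100 uM RO 20-1724 reference.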

| Structure (SMILES) | Potency [1] [µM] | activity change, negative = inhibition [2] [%] | Potency [3] | activity change, negative = inhibition [4] [%] | activity, negative = inhibition [5] [%] | Potency [6] [µM] | Potency [7] [µM] | Potency [8] | Potency [9] | activity change, negative = inhibition [3] |
| --- | --- | --- | --- | --- | --- | --- | --- | --- | --- | --- |
| CN1CCCN(C)C1c1cc([N+](=O)[O-])ccc1O | > 11.4 | 7.56 | inactive | -23.2 | -0.988 | > 46 | > 9.22 | inactive | inactive | – |
| CCN(CC)C[C@@H](O)c1ccc2ccc3ccccc3c2c1 | > 11.4 | 15.5 | 0.794 µM (active) | 16.1 | 13.3 | > 46 | > 9.22 | inactive | inactive | – |
| Cc1ccc(S(=O)(=O)O[C@@H]2[C@H]([C@@H]3COC(C)(C)O3)O[C@H]3OC(C)(C)O[C@@H]32)cc1 | > 11.4 | 1.73 | inactive | 3.01 | 7.9 | > 46 | > 9.22 | inactive | inactive | – |
| COc1ccc2nccc(SCC(=O)O)c2c1 | > 11.4 | 7.58 | 3.98 µM (active) | 6.79 | -2.7 | > 46 | > 9.22 | inactive | inactive | – |
| S=C(S)NCCN1CCNCC1 | > 11.4 | -1.68 | inactive | -3.23 | -9.45 | > 46 | > 9.22 | inactive | inactive | – |
| COC(=O)[C@@H]1[C@@H]2C[C@H]3c4[nH]c5ccccc5c4CCN3C[C@@H]2CC[C@@H]1OS(=O)(=O)O | > 11.4 | 1.46 | – | 3.3 | 12.7 | > 46 | > 9.22 | inactive | inactive | -10.3% [at 2.29 µM] |
| C#CCOCCCC(=O)O | > 11.4 | -3.26 | inactive | 0.738 | 4.1 | > 46 | > 9.22 | inactive | inactive | – |
| Nc1nc(N)c2nn(-c3ccc(C(=O)O)cc3)nc2n1 | > 11.4 | -3.5 | – | 6.6 | -0.747 | > 46 | > 9.22 | inactive | inactive | -13.4% [at 2.29 µM] |
| CN(C)CCn1c(CO)nc2c1c(=O)n(C)c(=O)n2C | > 11.4 | 1.13 | inactive | 1.85 | 6.5 | > 46 | > 9.22 | inactive | inactive | – |
| O=C(O)CCC(=O)c1ccc2sc3ccccc3c2c1 | > 11.4 | 3.02 | 3.98 µM (active) | 7.45 | -12.2 | > 46 | > 9.22 | inactive | inactive | – |
| CN(C(=O)c1ccncc1)c1ccccc1 | > 11.4 | -3.23 | inactive | 6.33 | 0.69 | > 46 | > 9.22 | inactive | inactive | – |
| Nc1cccc2cc(S(=O)(=O)Nc3ccc(C(=O)O)cc3)ccc12 | > 11.4 | -0.623 | inactive | 12.7 | -1.24 | > 46 | > 9.22 | inactive | inactive | – |
| Nc1ncnc2c1nc(-c1ccccc1)n2[C@H]1O[C@@H](CO)[C@@H](O)[C@H]1O | > 11.4 | -9.23 | – | 6.55 | 1.65 | > 46 | > 9.22 | inactive | inactive | -16.8% [at 2.29 µM] |
| Cn1c(=O)c2[nH]c(CS(=O)(=O)Cc3nc4c([nH]3)c(=O)n(C)c(=O)n4C)nc2n(C)c1=O | > 11.4 | -5.52 | – | -4.99 | -2.96 | > 46 | > 9.22 | inactive | inactive | -21.1% [at 2.29 µM] |
| O=C(O)c1nn(-c2ccc(Cl)cc2)c2c1C(=O)c1ccccc1C2=O | > 11.4 | -2.08 | 0.251 µM (active) | -17.6 | 2.2 | > 46 | > 9.22 | inactive | inactive | – |
| Cc1ccc(S(=O)(=O)NC(=O)Nc2ncn[nH]2)cc1 | > 11.4 | 3.19 | – | 13 | 0.243 | > 46 | > 9.22 | inactive | inactive | -21.5% [at 2.29 µM] |

| Structure (SMILES) | Potency [1] [µM] | activity change, negative = inhibition [2] [%] | Potency [3] | activity change, negative = inhibition [4] [%] | activity, negative = inhibition [5] [%] | Potency [6] [µM] | Potency [7] [µM] | Potency [8] | Potency [9] | activity change, negative = inhibition [3] |
| --- | --- | --- | --- | --- | --- | --- | --- | --- | --- | --- |
| O=C1c2cc([N+](=O)[O-])ccc2-c2ccc3c4ccc5c6c(ccc(c7ccc1c2c73)c64)C(=O)c1cc([N+](=O)[O-])ccc1-5 | > 11.4 | 0.115 | 0.794 µM (active) | 21.7 | 9.03 | > 46 | > 9.22 | inactive | inactive | – |
| O=C(O)[C@H](CCc1ccccc1)N1C(=O)c2ccccc2C1=O | > 11.4 | -11.9 | – | -3.82 | 8.91 | > 46 | > 9.22 | inactive | inactive | -9.6% [at 2.29 µM] |
| Clc1ccccc1C(Nc1ncccn1)Nc1ncccn1 | > 11.4 | 4.25 | inactive | 3.12 | 3.77 | > 46 | > 9.22 | inactive | inactive | – |
| CC(CCN)(CCN)[N+](=O)[O-] | > 11.4 | 10.4 | inactive | 9.23 | 5.23 | > 46 | > 9.22 | inactive | inactive | – |
| CN(C)CCCNc1ncnc2nc[nH]c12 | > 11.4 | -0.851 | inactive | -10.5 | 3.41 | > 46 | > 9.22 | inactive | inactive | – |
| CC(=O)[C@H]([C@@H](c1ccccc1)N1CCOCC1)N1CCOCC1 | > 11.4 | 4 | inactive | 15.1 | 4.56 | > 46 | > 9.22 | inactive | inactive | – |
| Nc1ncnc2nn([C@H]3O[C@@H](CO)[C@@H](O)[C@H]3O)nc12 | > 11.4 | -9.36 | inactive | 5.89 | -5.99 | > 46 | > 9.22 | inactive | inactive | – |
| O=[N+]([O-])/C=C\c1cc2ccccc2[nH]1 | > 11.4 | -11.8 | 1.26 µM (active) | 12.4 | 23.3 | > 46 | > 9.22 | inactive | inactive | – |
| O=C1C=C(Nc2nc(C(=O)O)cc(=O)[nH]2)c2ccccc2C1=O | > 11.4 | -3.21 | – | 7.2 | 1.38 | > 46 | > 9.22 | inactive | inactive | -15.8% [at 2.29 µM] |
| O=c1ccnc(SCc2ccc(Cl)cc2)[nH]1 | > 11.4 | 0.709 | inactive | 2.66 | 6.94 | > 46 | > 9.22 | inactive | inactive | – |
| N[C@H](C(=O)O)[C@H](N)C(=O)O | > 11.4 | 9.49 | inactive | -1.65 | 4.68 | > 46 | > 9.22 | inactive | inactive | – |
| NCCc1nc(-c2nc(C(=O)O)cs2)cs1 | > 11.4 | -1.29 | inactive | -25.9 | -10 | > 46 | > 9.22 | inactive | inactive | – |
| O=C(O)c1cc(-c2ccc3cc4c(cc3c2)OCO4)nc2ccccc12 | > 11.4 | -11 | 3.16 µM (active) | -22.2 | -8.03 | > 46 | > 9.22 | inactive | inactive | – |
| O=C(CCN1CCOCC1)Nc1ccc(F)cc1F | > 11.4 | -2.63 | inactive | 13.2 | 8.47 | > 46 | > 9.22 | inactive | inactive | – |
| Fc1cccc(F)c1C(Nc1nncs1)Nc1nncs1 | > 11.4 | 1.35 | – | 15.7 | 6.21 | > 46 | > 9.22 | inactive | inactive | 12.3% [at 2.29 µM] |

Source: PubChem BioAssay (NCATS)
